# Source: PubChem BioAssay
# In the library only some 4.8% were active in any assay of this set; here they are far more common.
# HIF act = HIF pathway transcriptional activators, primary screen, cell-based, U2OS HRE-luciferase, luminescence; U2OS HRE-luciferase reporter; normalized: DMSO 0%, desferrioxamine 100%; activation, % at 7.5 µM (by protocol); 0.32% of 300,000 active; AID 1910, 2009;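 active = mean activation of at least 10% of the iron chelator positive control signal, with at least half of replicates also reaching 10%; inconclusive = mean and replicate majority disagree about reaching 10%; inactive = mean and most replicates under 10%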
# SUMO Mot1 rescue = yeast Mot1-301 growth rescue at high temperature, primary screen, SUMOylation pathway inhibitor project, S. cerevisiae, ATP luminescence, 38.5C. S. cerevisiae Mot1-301 growth rescue; percent above DMSO median, 100 means doubled. growth rescue, % at 18.8 µM. 1% of 320,000 active;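 active = every valid replicate shows activation above 250% relative to neutral control wells; inactive = the rest, any valid replicate at or below 250%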;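 note: OY570 slx delta 5 strain wells were the positive control but not used for scaling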
# AI-2 QS mod = Vibrio harveyi AI-2 quorum sensing modulators, primary screen, JMH597 strain, luminescence/OD600 ratio. Vibrio harveyi JMH597 AI-2 luminescence/OD600 ratio, 9 h; stronger effect = lower value; strain lacks LuxN and CqsS sensors; 0 = neutral-control median. activity change, % at 7.5 µM. 0.4% of 300,000 active; in the data active = activity change below about -75%, passing the limit was not always enough; inconclusive = no clear call, values can overlap the other calls;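 note: luminescence divided by OD600 gain over 9 h not by final OD600 alone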
# ALR inh = inhibitors of human ALR sulfhydryl oxidase, primary screen, biochemical, H2O2 detection, HRP-luminol luminescence, single point; 3.8% of 290,000 active; purified ALR, DTT oxidation; FAD-linked sulfhydryl oxidase ALR (Homo sapiens), P55789; inhibition, % (concentration not given with the values); AID 485317, 2010;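 active = mean replicate inhibition above about 79%, with every replicate also reaching it, limit read from the data; inconclusive = only one of the two criteria met; inactive = mean below limit and not every replicate reaching it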
# Target sequence (P55789 whole entry, looked up): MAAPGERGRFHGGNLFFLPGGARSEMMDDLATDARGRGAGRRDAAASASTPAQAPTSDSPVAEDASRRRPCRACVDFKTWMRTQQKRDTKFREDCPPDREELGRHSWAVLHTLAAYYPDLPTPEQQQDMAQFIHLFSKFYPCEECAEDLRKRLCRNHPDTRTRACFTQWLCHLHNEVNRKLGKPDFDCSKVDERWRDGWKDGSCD
# Active calls of the source: *; ? = inconclusive; . = not tested or not shown.
SMILES,HIF act,SUMO Mot1 rescue,AI-2 QS mod,ALR inh
CCOC(=O)c1sc(N)c(C#N)c1CSc1nc2ccc(OCC)cc2[nH]1,0,33,27,6
COCCNC(=O)CSc1cc(-c2ccccc2)c2ccc(OC)cc2n1,-1,2,-8,97*
COc1ccccc1NC(=O)c1ccc(NC(=O)CSc2ncccn2)cc1,0,22,11,-8
O=C(COC(=O)C12CC3CC(CC(C3)C1)C2)NNC(=O)c1ccccc1,.,-13,.,0
Cn1cnc(C(=O)NCc2ccc(CNC(=O)OC(C)(C)C)cc2)c1C(=O)NCc1ccc(CNC(=O)OC(C)(C)C)cc1,.,4,.,-1
Cc1cc(C)nc(Nc2ccc(N3CCOCC3)cc2)n1,1,53,-1,99*
COc1ccc(CCN(C)Cc2ccc(OCc3ccccc3)c(OC)c2)cc1OC,0,5,3,99*
COc1ccc(-c2nc3ccccn3c2NCc2ccc3c(c2)OCO3)cc1,3,-3,17,?
Cn1c(-c2cccc([N+](=O)[O-])c2)cnc1NCc1cccc(F)c1,-1,20,-2,99*
COc1ccc(Oc2ccc(NC(=O)c3ccccc3C)cc2)cc1,1,8,-32,-3
CNc1nc(C)c([N+](=O)[O-])c(Nc2ccc(OC)cc2)n1,-1,16,13,1
O=C(CCC(=O)N1CCCCC1)Nc1ccc(Cl)c(Cl)c1,0,-14,-78*,-1
CCN(CCO)Cc1csc2ccc(Cl)cc12,0,-7,4,0
CC1(C)OC(=O)C(=NNc2ccccc2)C(=O)O1,0,-17,9,-4
COC(=O)c1ccc(CN2CCc3ccccc32)cc1,-14,-8,10,98*
O=C(CN1CCOc2ccccc21)NC1CC1,0,-3,7,87*
Cc1cccc(-c2nc(CS(=O)CC(=O)N3CCc4ccccc4C3)c(C)o2)c1 (stereo unspecified),0,149,93,.
O=C(CSc1nc2ccccc2s1)NC1CCS(=O)(=O)C1 (stereo unspecified),.,20,23,90*
O=C(Nc1cccc(-c2nn[nH]n2)c1)c1csc2c1CCCC2,1,21,3,99*
O=C1CCCN1CCCN1CC(C(=O)N(CCO)Cc2ccccc2)CCC1=O (stereo unspecified),0,5,11,-1
Cc1cc(NC(=O)c2ccc3c(c2)C(=O)N(CC(C)C)C3=O)no1,1,-15,25,-7
Cc1ccc(C)c(CSC2=NCCN2S(=O)(=O)c2ccccc2)c1,0,13,16,6
COc1ccc(-c2cc(=O)oc3c(O)c(O)ccc23)cc1,-1,203,16,99*
COc1ccc(N(CC(=O)N2CCN(C)CC2)S(=O)(=O)c2cc(C)ccc2OC)cc1Cl,0,-6,8,-1
CC(C(N)=O)N1C(=O)NC2(CCCc3ccccc32)C1=O (stereo unspecified),-1,2,41,-5
SMILES,HIF act,SUMO Mot1 rescue,AI-2 QS mod,ALR inh
Cc1cc(-c2ccccc2)c2c(=O)n(-c3ccccc3)[nH]c2n1,0,-19,-6,99*
Cn1c(O)c(/C=N/Nc2ccccc2)c(=O)n(C)c1=O,-1,213,-17,100*
CCn1cc(SCC(=O)Nc2cc(C)on2)c2ccccc21,0,6,11,95*
COc1ccc(N2C(=O)CSC23C(=O)N2c4c(cccc43)C(C)=CC2(C)C)cc1 (stereo unspecified),.,-3,13,-3
COCCn1c(SCc2cnc(-c3ccccc3)s2)nnc1-c1ccncc1,0,-23,12,99*
COc1ccc(C(=O)Nc2ccc(S(=O)(=O)NC(C)=O)cc2)cc1[N+](=O)[O-],0,-11,12,99*
CCC(C)c1ccc(NC(=O)Nc2cccnc2)cc1 (stereo unspecified),3,-6,-6,3
O=C(O)c1cc(-c2ccc(/C=N/Nc3ccc(Cl)cc3)o2)ccc1Cl,0,304*,-1,?
CCc1ccc(-c2nc(CSCC(=O)NC3CC3)c(C)o2)cc1,-2,-2,17,70
Cc1cccc2sc(NNC(=O)C3=COCCO3)nc12,1,-3,15,26
COc1ccc(-c2c(C)nn(Cc3ccccc3)c2N)cc1,0,-4,-17,97*
CCOc1cc2c(cc1OCC)CN(C(=O)c1cccc(S(=O)(=O)N3CCCC3)c1)CC2,.,-3,.,.
NC(=O)c1c(NC(=O)CSc2nnc(-c3ccco3)n2-c2ccccc2)sc2c1CCC2,0,5,23,97*
O=S(=O)(c1ccc(S(=O)(=O)N2CCC(O)CC2)cc1)N1CCCC1,0,2,31,-2
COc1cccc2c(SCC(=O)N/N=C/c3ccc(O)c(O)c3)cc(C)nc12,0,-4,7,100*
COc1ccc(CCOC(=O)c2ccc(NC(=O)CC#N)cc2)cc1,0,17,32,89*
COC(=O)c1ccc(NC(=O)c2ccc(F)cc2)o1,0,590,6,27
COc1cc(OC)cc(-n2nnnc2SCC(=O)N2CCCC2)c1,0,-10,27,1
COc1ccc(N=Nc2c(N)n[nH]c2N)cc1,1,286,15,78*
O=C(N/N=C/c1c(O)n(Cc2ccccc2)c(=O)c2ccccc12)c1cccnc1,-1,-10,19,98*
COC(=O)[C@H](Cc1ccccc1)NC(=O)N1CCCCCC1,0,-12,21,-4
COc1cccc(NC(=S)Nc2ccc(O)cc2)c1,3,-14,2,99*
O=C(COc1ccccc1)Nc1cccc(-c2nn[nH]n2)c1,0,98,27,99*
CCCOC(=O)c1ccc(Oc2cn[nH]c2-c2ccc(O)cc2O)cc1,1,-13,85,85*
CC[N+](CC)(CC)CC(=O)Nc1ccc(SC(F)F)cc1,-1,14,17,-11
O=C(CSc1nc2c(sc3ccccc32)c(=O)n1CCO)NCc1ccco1,0,4,6,3
O=C(O)CC1S/C(=N/N=C/c2ccc(-c3ccc(Cl)c([N+](=O)[O-])c3)o2)NC1=O (stereo unspecified),0,10,22,?
Cn1c(SCC(=O)c2ccc(-c3ccccc3)cc2)nnc1-c1ccco1,1,-15,23,88*
